Compound activity as filed in PubChem.
PABP1 MLLE inh = inhibitors of PABP1 MLLE–PAM2 peptide binding, primary screen, biochemical, fluorescence polarization, FITC-PAM2, GST-MLLE. Polyadenylate-binding protein 1 (Homo sapiens), P11940. inhibition, % at 20 µM. 360,000 compounds, 0.36% hits; in the data active = inhibition above about 35%, passing the limit was not always enough
PABP polyA inh = PABP poly(A) RNA binding inhibitors, primary screen, biochemical, fluorescence polarization, uHTS; AID 2014, 2009; 290,000 compounds, 1% hits; calls only at 35 µM; Polyadenylate-binding protein 1 (Homo sapiens), P11940;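 note: calls also rest on retests at 20 µM and on dose response follow-up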
eIF4H FP inh = human eIF4H binding inhibitors, primary screen, translation initiation inhibitor project, biochemical, uHTS, fluorescence polarization. eIF4H fluorescence polarization binding assay. AID 2012, 2009. 290,000 compounds, 0.94% hits. inhibition, % at 35 µM;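 note: calls also rest on retests at 20 µM and on dose response follow-up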
MEX-5 binding = MEX-5 zinc finger RNA-binding disruptors – biochemical, C. elegans, fluorescence polarization, MLPCN library, primary screen; Zinc finger protein mex-5 (Caenorhabditis elegans), Q9XUB2; MEX-5/FITC-TCR2 RNA binding; hits give low values; activity score (negative = inhibition of binding), % at 10 µM; 300,000 compounds, 0.38% hits;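 active = inhibition past about -25% in most replicates, and total fluorescence under double the plate's negative control median, limit read from the data; inconclusive = replicates evenly split on the limit, or fluorescence at least double controls; inactive = too little inhibition in most replicates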
Target sequence (Q9XUB2 whole entry, looked up): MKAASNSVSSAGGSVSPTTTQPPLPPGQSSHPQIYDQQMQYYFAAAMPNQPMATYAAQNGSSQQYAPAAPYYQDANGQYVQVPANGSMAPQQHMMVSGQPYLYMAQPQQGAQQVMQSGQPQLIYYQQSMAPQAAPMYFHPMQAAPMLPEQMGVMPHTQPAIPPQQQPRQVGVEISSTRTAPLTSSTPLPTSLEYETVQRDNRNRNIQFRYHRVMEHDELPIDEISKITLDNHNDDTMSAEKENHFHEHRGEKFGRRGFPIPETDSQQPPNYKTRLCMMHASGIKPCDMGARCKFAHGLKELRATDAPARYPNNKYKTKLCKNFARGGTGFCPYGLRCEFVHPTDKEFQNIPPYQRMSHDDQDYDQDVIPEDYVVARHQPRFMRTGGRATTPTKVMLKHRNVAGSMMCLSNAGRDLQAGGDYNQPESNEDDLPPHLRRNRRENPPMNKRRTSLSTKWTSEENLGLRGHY
EBV gp42 inh = Epstein-Barr virus gp42 inhibitors, primary screen, biochemical, uHTS, fluorescence polarization; Fluorescence polarization binding assay, mP read-out; inhibition, % (tested at 21.74 µM); 220,000 compounds, 0.42% hits; AID 1085, 2008; in the data active = inhibition above about 50%
Of the large screens only hits and unclear results are named; the others gave an inactive call; ! = not confirmed by another sample. In the library only some 1.8% were active in any assay of this set; here they are far more common. Unless noted, the rule behind the calls is not given here.

NC1CC2CCCCC2CC1(O)c1ccccc1 (stereo not drawn)	none (no result: PABP polyA inh, eIF4H FP inh, MEX-5 binding, EBV gp42 inh)
Cc1cc(N2CCCCC2)ccc1C=C1C(=O)N(C)C(=S)N(C)C1=O	none
CCOC(=O)c1c(NS(=O)(=O)c2ccccc2)n(CCCOC)c2nc3ccccc3nc12	MEX-5 binding -26.5
CCOC(=O)c1ccc(NC(=O)c2c(O)[nH]c(=O)[nH]c2=O)cc1	PABP polyA inh inconclusive, eIF4H FP inh inconclusive, EBV gp42 inh 76.7
CCNCCNc1ccc([N+](=O)[O-])c2cccnc12	none
COc1cc2c(cc1OC)-c1c(OC)c(OC)cc3c1[C@H](C2)N(C)CC3	none
Oc1ccc(C[C@H]2NCCc3cc(O)c(O)cc32)cc1O	MEX-5 binding -80.6 (no result: EBV gp42 inh)
CC1Oc2cc3c(-c4c(O)cc(O)c5c(O)c6c(cc45)OC(C)C(C)C6=O)c(O)cc(O)c3c(O)c2C(=O)C1C (stereo not drawn)	PABP polyA inh active, eIF4H FP inh 90.2
O=c1[nH]c2ccccc2n1C1CCN(C(c2ccccc2OC(F)(F)F)c2nnnn2Cc2ccccc2)CC1 (stereo not drawn)	none (no result: PABP polyA inh, eIF4H FP inh, MEX-5 binding, EBV gp42 inh)
C[N+](C)(C)CCc1ccc(O)cc1	PABP polyA inh active, eIF4H FP inh inconclusive
O=C1CCCN1C(=O)c1cncc(Br)c1	none
Oc1ccc(O)c2c1C1(Cl)C(Cl)=C(Cl)C2(Cl)C1(Cl)Cl	none (no result: PABP polyA inh, eIF4H FP inh, MEX-5 binding, EBV gp42 inh)
COc1ccc(C2CC(c3c(O)n(CCc4ccccc4)c(=O)[nH]c3=O)=NN2)cc1OC (stereo not drawn)	none
Cc1cccc(-n2c(C)nc3ccccc3c2=O)c1C	PABP polyA inh active
c1cncc(C2CCCCN2)c1 (stereo not drawn)	none
Cc1cc(C=C2C(=O)NC(=O)NC2=O)c(C)n1-c1cccnc1	MEX-5 binding -71
CCCN1CCc2cccc3c2[C@H]1Cc1ccc(O)c(O)c1-3	MEX-5 binding -84 (no result: PABP polyA inh, eIF4H FP inh, EBV gp42 inh)
C[n+]1c2ccccc2nc2ccc(NCCO)cc21	PABP polyA inh active (no result: EBV gp42 inh)
CCOC(=O)[C@]1(C#N)[C@@H]2C=CC(C(C)=O)=CN2[C@@H](C(N)=O)[C@@H]1c1ccsc1	PABP polyA inh active, eIF4H FP inh 57, MEX-5 binding -53, EBV gp42 inh 71
O=S(=O)(c1ccccc1)N1CCN2CCCC2C1 (stereo not drawn)	PABP polyA inh active, eIF4H FP inh 96 (no result: EBV gp42 inh)
Cn1c(O)c(C(=O)c2ccccc2F)c(=O)n(C)c1=O	none
Cc1ccccc1-n1c(O)c(/C=N/NC(=O)c2ccccc2O)c(=O)[nH]c1=S	MEX-5 binding -29
COc1ccc(OC(=O)N(C)C[C@H]2OCc3cnnn3CCCC(=O)N([C@H](C)CO)C[C@H]2C)cc1	none (no result: PABP polyA inh, eIF4H FP inh, MEX-5 binding, EBV gp42 inh)
Cn1c(O)c(C(=O)c2ccccc2)c(=O)n(C)c1=O	PABP polyA inh active, eIF4H FP inh 55.8
COc1ccc2c(c1O)-c1c(OC)c(OC)cc3c1[C@H](C2)N(C)CC3	none (no result: PABP polyA inh, eIF4H FP inh, MEX-5 binding, EBV gp42 inh)
Cc1c(CCC(=O)N2C[C@H]3C[C@@H](C2)c2cccc(=O)n2C3)c(=O)oc2c(C)c(O)ccc12	none (no result: PABP polyA inh, eIF4H FP inh, MEX-5 binding, EBV gp42 inh)
CC[C@@H](CO)NC(=O)[C@@H]1C=C2c3cccc4c3c(cn4C)C[C@H]2N(C)C1	PABP1 MLLE inh 75!, PABP polyA inh inconclusive, eIF4H FP inh inconclusive, MEX-5 binding -31, EBV gp42 inh 53!
COc1cc(/C=C2\C(=O)NC(=O)N(c3ccccc3)C2=O)c([N+](=O)[O-])cc1OC	PABP1 MLLE inh 49.4 (no result: MEX-5 binding)
CCCN(CC1CC1)CC(O)c1ccccc1 (stereo not drawn)	none (no result: EBV gp42 inh)
COc1cc2c(cc1O)CC1c3c(cc(O)c(OC)c3-2)CCN1C (stereo not drawn)	PABP polyA inh active!, eIF4H FP inh 81.1!
Nc1cncc(C(=O)O)c1	eIF4H FP inh 53.0!
